Data from PubChem BioAssay (NCI).
The panel holds about 83,000 compounds, 20% with a hit somewhere; the sample as a whole holds those more often.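 Single-concentration screen, 48 h exposure, 96-well plates. Endpoint: percent growth. Below 10 = active.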 Active and inactive are the calls of the source.

Tests used:
Assay in all cases: NCI-60 one-dose screen, 48 h (100 = growth as untreated, 0 = no growth, -100 = all killed)
Conditions in all cases: 10 µM unless noted
HCT-15 colon = test system: HCT-15 colon
HT29 colon = test system: HT29 colon
SNB-75 CNS = test system: SNB-75 CNS
U251 CNS = test system: U251 CNS
PC-3 prostate = test system: PC-3 prostate
SK-MEL-5 melanoma = test system: SK-MEL-5 melanoma
UACC-62 melanoma = test system: UACC-62 melanoma
LOX IMVI melanoma = test system: LOX IMVI melanoma
SK-MEL-28 melanoma = test system: SK-MEL-28 melanoma
SK-MEL-2 melanoma = test system: SK-MEL-2 melanoma
EKVX NSCLC = test system: EKVX NSCLC
SN12C renal = test system: SN12C renal
UO-31 renal = test system: UO-31 renal
TK-10 renal = test system: TK-10 renal
ACHN renal = test system: ACHN renal
CAKI-1 renal = test system: CAKI-1 renal
A498 renal = test system: A498 renal
CCRF-CEM leukemia = test system: CCRF-CEM leukemia
MOLT-4 leukemia = test system: MOLT-4 leukemia
SNB-19 CNS = test system: SNB-19 CNS

Measured: growth

O=C(Cc1c(F)cccc1Cl)Nc1ccc(S(=O)(=O)Nc2ncccn2)cc1
inactive: HCT-15 colon 104% | HT29 colon 120% | SNB-75 CNS 110% | U251 CNS 105% | PC-3 prostate 100% | SK-MEL-5 melanoma 100% | UACC-62 melanoma 107% | LOX IMVI melanoma 92.9% | SK-MEL-28 melanoma 122% | SK-MEL-2 melanoma 73.1% | EKVX NSCLC 100% | SN12C renal 96% | UO-31 renal 42.7% | TK-10 renal 112% | ACHN renal 100% | CAKI-1 renal 91% | A498 renal 98.4% | CCRF-CEM leukemia 61.6% | MOLT-4 leukemia 103%

CN(C)C/C=C/C(=O)Nc1cc2c(Nc3cccc(Cl)c3F)ncnc2cc1OCCOC(F)F
active: SNB-75 CNS 1.35% | ACHN renal 4.97% | A498 renal -14.5%
inactive: HCT-15 colon 21.8% | HT29 colon 18.2% | SNB-19 CNS 57.1% | U251 CNS 50.3% | PC-3 prostate 40.2% | SK-MEL-5 melanoma 73.4% | LOX IMVI melanoma 43.9% | SK-MEL-28 melanoma 78.2% | SK-MEL-2 melanoma 70.1% | EKVX NSCLC 19.2% | SN12C renal 12.6% | UO-31 renal 16.1% | TK-10 renal 22.4% | CAKI-1 renal 10.1% | CCRF-CEM leukemia 63.1% | MOLT-4 leukemia 38.6%

COc1ccc(/C=C/C(=O)OCC(=O)NNC(=O)c2ccccc2)cc1OC
inactive: HCT-15 colon 108% | HT29 colon 105% | SNB-75 CNS 78.2% | SNB-19 CNS 111% | U251 CNS 97% | PC-3 prostate 97.3% | SK-MEL-5 melanoma 97.8% | LOX IMVI melanoma 87.1% | SK-MEL-28 melanoma 125% | SK-MEL-2 melanoma 68.6% | EKVX NSCLC 84.4% | SN12C renal 101% | UO-31 renal 80.9% | TK-10 renal 121% | ACHN renal 90.2% | CAKI-1 renal 83.5% | A498 renal 93% | CCRF-CEM leukemia 93.8% | MOLT-4 leukemia 70.1%

Cc1ccc(S(=O)(=O)OCC(=O)Nc2ccc(C(=O)O)c(O)c2)cc1
inactive: HCT-15 colon 109% | HT29 colon 98.6% | SNB-75 CNS 98.8% | SNB-19 CNS 108% | U251 CNS 96.7% | PC-3 prostate 91.3% | SK-MEL-5 melanoma 96.3% | LOX IMVI melanoma 78.5% | SK-MEL-28 melanoma 98.6% | SK-MEL-2 melanoma 39.5% | EKVX NSCLC 103% | SN12C renal 105% | UO-31 renal 53% | TK-10 renal 118% | ACHN renal 102% | A498 renal 99.3% | CCRF-CEM leukemia 83.5% | MOLT-4 leukemia 57.1%

Nc1c(C(=O)Nc2ccccc2)sc2nc3c(cc12)CCC3
inactive: HCT-15 colon 55.7% | HT29 colon 88% | SNB-75 CNS 65.5% | SNB-19 CNS 85.1% | U251 CNS 70.9% | PC-3 prostate 81% | SK-MEL-5 melanoma 68.7% | UACC-62 melanoma 69.8% | LOX IMVI melanoma 89.1% | SK-MEL-28 melanoma 80.4% | SN12C renal 85% | UO-31 renal 80.9% | TK-10 renal 96% | CAKI-1 renal 81.5% | A498 renal 80.7% | CCRF-CEM leukemia 89.7% | MOLT-4 leukemia 90.3%

COc1cc(/C=C\c2cc(OC)c(OC)c(OC)c2)cc(N/C=C\C(=O)c2c[nH]c3ccccc23)c1OC
active: HCT-15 colon -39% | HT29 colon -77.7% | LOX IMVI melanoma -73.3% | SK-MEL-28 melanoma -90% | UO-31 renal -93% | TK-10 renal -43.4% | CCRF-CEM leukemia -57.3% | MOLT-4 leukemia -29%
inactive: SNB-75 CNS 34% | SNB-19 CNS 54.1% | U251 CNS 58.7% | PC-3 prostate 37.3% | SK-MEL-5 melanoma 54.2% | SK-MEL-2 melanoma 46.7% | SN12C renal 70.8% | A498 renal 39.3%

CCOC(=O)C1=C(CSC(=S)N(C2CCCCC2)C2CCCCC2)N(C)C(=O)NC1c1ccccc1 (centres undefined)
inactive: HCT-15 colon 39.6% | HT29 colon 22% | SNB-75 CNS 71.8% | SNB-19 CNS 49.2% | U251 CNS 39.5% | PC-3 prostate 21.6% | SK-MEL-5 melanoma 14.7% | LOX IMVI melanoma 33% | SK-MEL-28 melanoma 75.8% | SK-MEL-2 melanoma 55.6% | SN12C renal 71.2% | UO-31 renal 44.5% | TK-10 renal 74% | ACHN renal 37.8% | CAKI-1 renal 25.4% | CCRF-CEM leukemia 35.3% | MOLT-4 leukemia 28.2%

O=S(=O)(NCCCNc1nccc(-c2c(-c3ccc(F)c(O)c3)nc3sccn23)n1)c1ccc(Cl)cc1
inactive: HCT-15 colon 82.7% | HT29 colon 70.1% | SNB-75 CNS 122% | SNB-19 CNS 115% | U251 CNS 84.5% | PC-3 prostate 58.7% | SK-MEL-5 melanoma 47.2% | LOX IMVI melanoma 45.5% | SK-MEL-28 melanoma 23.3% | SK-MEL-2 melanoma 27.7% | EKVX NSCLC 101% | SN12C renal 77.4% | UO-31 renal 67.8% | TK-10 renal 135% | ACHN renal 65.9% | CAKI-1 renal 54.7% | A498 renal 109% | CCRF-CEM leukemia 35.2% | MOLT-4 leukemia 46.1%

C=CC(=O)N[C@H](/C=C/C(=O)OCC)Cc1ccc(-c2cc(Cl)cc(Cl)c2)cc1
inactive: HCT-15 colon 79.2% | HT29 colon 86.9% | SNB-75 CNS 82.5% | SNB-19 CNS 91.1% | U251 CNS 79% | PC-3 prostate 60.7% | SK-MEL-5 melanoma 72.8% | LOX IMVI melanoma 86.7% | SK-MEL-28 melanoma 113% | SK-MEL-2 melanoma 90.4% | EKVX NSCLC 91% | SN12C renal 88.6% | UO-31 renal 56.7% | TK-10 renal 89.1% | ACHN renal 90.1% | CAKI-1 renal 79.4% | CCRF-CEM leukemia 79.3% | MOLT-4 leukemia 74.3%

O=c1oc2c([nH]c3ccc4ccccc4c32)c2ccccc12
inactive: HCT-15 colon 105% | HT29 colon 111% | SNB-75 CNS 126% | SNB-19 CNS 108% | U251 CNS 100% | PC-3 prostate 97.7% | SK-MEL-5 melanoma 85.5% | LOX IMVI melanoma 98.8% | SK-MEL-28 melanoma 134% | SK-MEL-2 melanoma 107% | EKVX NSCLC 85.4% | SN12C renal 106% | UO-31 renal 128% | TK-10 renal 127% | CAKI-1 renal 109% | A498 renal 106% | CCRF-CEM leukemia 97.6% | MOLT-4 leukemia 85.2%

O=[N+]([O-])c1ccc(S(=O)(=O)N2CCN(c3ccnc4cc(Cl)ccc34)CC2)c([N+](=O)[O-])c1
inactive: HCT-15 colon 66.6% | HT29 colon 93.5% | SNB-75 CNS 73.8% | SNB-19 CNS 98.2% | U251 CNS 93.9% | PC-3 prostate 95.1% | SK-MEL-5 melanoma 98.8% | LOX IMVI melanoma 32% | SK-MEL-28 melanoma 108% | EKVX NSCLC 87.9% | SN12C renal 88.2% | UO-31 renal 55.4% | TK-10 renal 95.4% | ACHN renal 84.3% | CAKI-1 renal 81.1% | A498 renal 90% | CCRF-CEM leukemia 14.8% | MOLT-4 leukemia 44.5%

COc1cc(/C=C2\C=C(c3ccc(F)cc3)N(Cc3ccccc3)C2=O)cc(OC)c1OC
inactive: HCT-15 colon 53.6% | HT29 colon 78.9% | SNB-75 CNS 70.8% | SNB-19 CNS 79% | U251 CNS 48.8% | PC-3 prostate 32.7% | SK-MEL-5 melanoma 36.1% | LOX IMVI melanoma 65.3% | SK-MEL-28 melanoma 94.2% | SK-MEL-2 melanoma 93.1% | SN12C renal 65.7% | UO-31 renal 45.9% | TK-10 renal 90.3% | ACHN renal 73.1% | CAKI-1 renal 63.3% | A498 renal 57.4% | CCRF-CEM leukemia 62% | MOLT-4 leukemia 25.9%

CNC(=O)Cc1nc(-c2cccc(NS(=O)(=O)c3c(F)cccc3F)c2F)c(-c2ccnc(Nc3ccccc3)n2)s1
inactive: HCT-15 colon 72.1% | SNB-75 CNS 58.2% | SNB-19 CNS 75.4% | U251 CNS 86.6% | PC-3 prostate 81.8% | SK-MEL-5 melanoma 63.2% | SK-MEL-28 melanoma 15.2% | SK-MEL-2 melanoma 55.2% | SN12C renal 40.5% | UO-31 renal 27.3% | TK-10 renal 42.7% | ACHN renal 10.7% | CAKI-1 renal 41.5% | CCRF-CEM leukemia 87.6% | MOLT-4 leukemia 68.4%
active: HT29 colon 6.8% | LOX IMVI melanoma 9.18%

CC1CCN(C(=O)CSc2nc3sc4c(c3c(=O)[nH]2)CCCC4)CC1
inactive: HCT-15 colon 102% | HT29 colon 116% | SNB-75 CNS 99.5% | U251 CNS 95.5% | PC-3 prostate 100% | SK-MEL-5 melanoma 91.8% | LOX IMVI melanoma 86.4% | SK-MEL-28 melanoma 125% | SK-MEL-2 melanoma 80.2% | EKVX NSCLC 98.9% | SN12C renal 102% | UO-31 renal 82.6% | TK-10 renal 163% | ACHN renal 101% | A498 renal 95.8% | CCRF-CEM leukemia 74.4% | MOLT-4 leukemia 98.5%

CCC(c1cccc(Br)c1)C(C(=O)O)c1ccc(OC)cc1 (centres undefined)
inactive: HCT-15 colon 83.5% | HT29 colon 106% | SNB-75 CNS 96% | U251 CNS 90.4% | PC-3 prostate 90.2% | SK-MEL-5 melanoma 94.6% | UACC-62 melanoma 82.9% | LOX IMVI melanoma 95.8% | SK-MEL-28 melanoma 95.8% | SK-MEL-2 melanoma 103% | EKVX NSCLC 100% | SN12C renal 105% | UO-31 renal 90.9% | TK-10 renal 107% | ACHN renal 107% | CAKI-1 renal 93.2% | A498 renal 100% | CCRF-CEM leukemia 110% | MOLT-4 leukemia 111%

CCCCOc1nc2c(C)cccc2cc1C1CNC(=O)c2ccccc2N1 (centres undefined)
inactive: HCT-15 colon 43.4% | HT29 colon 61.4% | SNB-75 CNS 56.6% | U251 CNS 63.7% | PC-3 prostate 40.1% | SK-MEL-5 melanoma 43.4% | LOX IMVI melanoma 60.8% | SK-MEL-28 melanoma 66.4% | SK-MEL-2 melanoma 62.8% | EKVX NSCLC 61.9% | SN12C renal 70.9% | UO-31 renal 67.8% | TK-10 renal 98.7% | ACHN renal 66.3% | CAKI-1 renal 52.1% | A498 renal 55.3% | CCRF-CEM leukemia 34.3% | MOLT-4 leukemia 39%

O=C(c1c[nH]c2ccccc12)C(Sc1nc2ccccc2c(=O)[nH]1)c1ccccc1 (centres undefined)
inactive: HCT-15 colon 104% | HT29 colon 71.3% | SNB-75 CNS 90.6% | U251 CNS 101% | PC-3 prostate 94.1% | SK-MEL-5 melanoma 99.8% | LOX IMVI melanoma 95.3% | SK-MEL-28 melanoma 117% | SK-MEL-2 melanoma 72.2% | EKVX NSCLC 91.2% | SN12C renal 98.5% | UO-31 renal 81.8% | TK-10 renal 97.6% | ACHN renal 97.9% | A498 renal 106% | CCRF-CEM leukemia 99.8% | MOLT-4 leukemia 99.8%
